Measured values reported in the supplement of paper PMC11537057.
Where a name gives a salt, the structure may show the parent alone. Screen size: about 1,700 compounds; about 15 (0.9%) showed activity. This is one part of a sample in which actives are shown more often than they occur.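 Rule for the calls: active = infection cut by 80% or more with cell growth above 90% in both runs; inactive = the rest.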

System: HSV-1 strain 17 YFP-ICP4 in A549
Test: HSV-1 infection relative to DMSO (ICP4-YFP per H2B-RFP signal); higher = more viral infection (less antiviral activity), active = hit call of the paper
Settings: 10 µM; 48 h; MOI: 0.1
Experimental: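 Selleck FDA-approved library (L1300) screened in duplicate at 10 µM on A549 H2B-mRuby cells in 384-well plates, infected with HSV-1 strain 17 YFP-ICP4 at MOI 0.1 one hour before drug addition. Imaged after 2 days at 37°C. Cell growth (H2B-RFP) and infection (ICP4-YFP) are expressed as % of DMSO-treated wells. Hits: growth >90% and infection <20% of DMSO.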

Row | Compound | HSV-1 infection
1 | COc1nc2ccc(Br)cc2cc1[C@@H](c1ccccc1)[C@@](O)(CCN(C)C)c1cccc2ccccc12 [Bedaquiline] | 114% (inactive)
2 | COc1nc2ccc(Br)cc2cc1[C@@H](c1ccccc1)[C@@](O)(CCN(C)C)c1cccc2ccccc12 [Bedaquiline fumarate] | 111% (inactive)
3 | Cc1cn(-c2cc(NC(=O)c3ccc(C)c(Nc4nccc(-c5cnccn5)n4)c3)cc(C(F)(F)F)c2)cn1 [Radotinib] | 34.8% (inactive)
4 | C[N+](C)(C)CCO.O=C([O-])C(O)C(O)C(=O)O (stereo not given) [Choline bitartrate] | 97.1% (inactive)
5 | C[C@H](NC(=O)[C@@H](Cc1ccc2ccccc2c1)NC(=O)[C@@H](C)N)C(=O)N[C@@H](Cc1c[nH]c2ccccc12)C(=O)N[C@H](Cc1ccccc1)C(=O)N[C@@H](CCCCN)C(N)=O | 97.6% (inactive)
6 | Cn1ncc(Cl)c1-c1cc(C(=O)N[C@H](CN)Cc2cccc(F)c2)sc1Cl | 52.8% (inactive)
7 | CN(C)N(C)C(=O)[C@@]1(Cc2ccccc2)CCCN(C(=O)[C@@H](Cc2c[nH]c3ccccc23)NC(=O)C(C)(C)N)C1 [Anamorelin] | 97% (inactive)
8 | CN1CCc2nc(C(=O)N[C@@H]3C[C@@H](C(=O)N(C)C)CC[C@@H]3NC(=O)C(=O)Nc3ccc(Cl)cn3)sc2C1 [Edoxaban tosylate Monohydrate] | 124% (inactive)
9 | CN1CCc2nc(C(=O)N[C@@H]3C[C@@H](C(=O)N(C)C)CC[C@@H]3NC(=O)C(=O)Nc3ccc(Cl)cn3)sc2C1 [Edoxaban] | 115% (inactive)
10 | Cc1ccccc1-c1cc(N2CCN(C)CC2)ncc1N(C)C(=O)C(C)(C)c1cc(C(F)(F)F)cc(C(F)(F)F)c1 [Netupitant] | 114% (inactive)
11 | CC(=O)Oc1c(C)c(C)c2c(c1C)CCC(C)(CCC[C@H](C)CCC[C@H](C)CCCC(C)C)O2 (stereo not given in full) [Vitamin E Acetate] | 116% (inactive)
12 | CC(=O)Oc1ccccc1C(=O)O.CC(=O)Oc1ccccc1C(=O)O.NC(N)=O [Carbasalate Calcium] | 90.3% (inactive)
13 | CNS(=O)(=O)C[C@H]1CC[C@H](N(C)c2[nH]cnc3nccc2-3)CC1 | 102% (inactive)
14 | Cc1cc(S(=O)(=O)O)c2c(C)ccc(C(C)C)cc1-2 [Sodium gualenate] | 93% (inactive)
15 | COc1ccc(C[C@@H]2c3cc(OC)c(OC)cc3CC[N@+]2(C)CCC(=O)OCCCCCOC(=O)CC[N@@+]2(C)CCc3cc(OC)c(OC)cc3[C@H]2Cc2ccc(OC)c(OC)c2)cc1OC [Cisatracurium Besylate] | 90.4% (inactive)
16 | NC(=O)[C@@H]1CC[C@@H]2CN1C(=O)N2OS(=O)(=O)O [Avibactam sodium] | 116% (inactive)
17 | CN(C)c1ccc2nc3ccc(=[N+](C)C)cc-3sc2c1 [Methylene Blue] | 3.01% (active)
18 | COc1cc(S(=O)(=O)O)ccc1O [Sulfogaiacol] | 93.8% (inactive)

Row | Compound | HSV-1 infection
19 | N#CC1(c2ccc(NC(=O)c3cccnc3NCc3ccncc3)cc2)CCCC1 | 91.6% (inactive)
20 | CCCCc1nc2cc(/C=C/C(=O)NO)ccc2n1CCN(CC)CC [Pracinostat (SB939)] | 44.1% (inactive)
21 | C[C@@H](O)[C@@H]1NC(=O)[C@H](CCCCN)NC(=O)[C@@H](Cc2c[nH]c3ccccc23)NC(=O)[C@H](Cc2ccccc2)NC(=O)[C@@H](NC(=O)[C@H](N)Cc2ccccc2)CSSC[C@@H](C(=O)N[C@H](CO)[C@@H](C)O)NC1=O [Octreotide Acetate] | 93.8% (inactive)
22 | CC1=NN(c2ccc(C)c(C)c2)C(=O)/C1=N\Nc1cccc(-c2cccc(C(=O)O)c2)c1O [Eltrombopag Olamine] | 99% (inactive)
23 | CC1=NN(c2ccc(C)c(C)c2)C(=O)/C1=N\Nc1cccc(-c2cccc(C(=O)O)c2)c1O [Eltrombopag] | 82.4% (inactive)
24 | CS(=O)(=O)n1cc2c(n1)CN([C@H]1CO[C@H](c3cc(F)ccc3F)[C@@H](N)C1)C2 [Omarigliptin (MK-3102)] | 106% (inactive)
25 | CCCCCCCCCCCCCCCCOc1nc2ccc(C)cc2c(=O)o1 [Cetilistat] | 103% (inactive)
26 | CCOc1cc2ncc(C#N)c(Nc3ccc(OCc4ccccn4)c(Cl)c3)c2cc1NC(=O)/C=C/CN(C)C [Neratinib (HKI-272)] | 73.4% (inactive)
27 | CC(=O)N1C[C@H](O)C[C@H]1C(=O)O [Oxaceprol] | 97.8% (inactive)
28 | COC[C@H]1C[C@@H](c2nc(-c3ccc4c(c3)COc3cc5c(ccc6nc([C@@H]7CC[C@H](C)N7C(=O)[C@@H](NC(=O)OC)C(C)C)[nH]c65)cc3-4)c[nH]2)N(C(=O)[C@H](NC(=O)OC)c2ccccc2)C1 [Velpatasvir] | 102% (inactive)
29 | CCC/N=C1\S/C(=C\c2ccc(OC[C@H](O)CO)c(Cl)c2)C(=O)N1c1ccccc1C [Ponesimod] | 57.6% (inactive)
30 | CCOc1ccc(Cc2cc([C@]34OC[C@](CO)(O3)[C@@H](O)[C@H](O)[C@H]4O)ccc2Cl)cc1 [Ertugliflozin] | 114% (inactive)
31 | C=C1CC[C@H](O)C/C1=C/C=C1\CCC[C@]2(C)[C@@H]([C@H](C)CCCC(C)(C)O)CC[C@@H]12 [Calcifediol] | 89.7% (inactive)
32 | CCOC(=O)N[C@@H]1CC[C@@H]2[C@@H](C1)C[C@H]1C(=O)O[C@H](C)[C@H]1[C@H]2/C=C/c1ccc(-c2cccc(F)c2)cn1 [Vorapaxar] | 113% (inactive)
33 | CN[C@@H]1[C@@H](O)[C@@H](O[C@@H]2[C@@H](O)[C@H](O[C@H]3O[C@H](CN)[C@@H](O)[C@H](O)[C@H]3O)[C@@H](N)C[C@H]2NC(=O)[C@@H](O)CN)OC[C@]1(C)O [Isepamicin Sulphate] | 124% (inactive)
34 | CO/N=C(\C(=O)N[C@@H]1C(=O)N2C(C(=O)[O-])=C(C[n+]3cccc4c3CCC4)CS[C@H]12)c1csc(N)n1 [Cefpirome sulfate] | 108% (inactive)
35 | CC(C)(CO)C(O)C(=O)NCCCO (racemic) [DL-Panthenol] | 94% (inactive)
